Only some compounds are listed: those with a hit (about 0.77% of all), similar ones and a draw of the others.
LmPK inhibitor: qHTS Assay for Inhibitors of Leishmania Mexicana Pyruvate Kinase (LmPK); Q27686; 290,000 compounds, 0.37% hits; AID 1721, 2009; Potency, µM (titrated, usually from 57.5 µM), for inactives: at the highest dose activity change, negative = inhibition, usual class: inhibitors; purified LmPK, Kinase-Glo ATP luminescence, 1 h; further: potency means the concentration at half of the fitted maximal effect; on the % scale 0 is the no-effect control and ±100 the full control effect
Target sequence (Q27686 whole entry, looked up): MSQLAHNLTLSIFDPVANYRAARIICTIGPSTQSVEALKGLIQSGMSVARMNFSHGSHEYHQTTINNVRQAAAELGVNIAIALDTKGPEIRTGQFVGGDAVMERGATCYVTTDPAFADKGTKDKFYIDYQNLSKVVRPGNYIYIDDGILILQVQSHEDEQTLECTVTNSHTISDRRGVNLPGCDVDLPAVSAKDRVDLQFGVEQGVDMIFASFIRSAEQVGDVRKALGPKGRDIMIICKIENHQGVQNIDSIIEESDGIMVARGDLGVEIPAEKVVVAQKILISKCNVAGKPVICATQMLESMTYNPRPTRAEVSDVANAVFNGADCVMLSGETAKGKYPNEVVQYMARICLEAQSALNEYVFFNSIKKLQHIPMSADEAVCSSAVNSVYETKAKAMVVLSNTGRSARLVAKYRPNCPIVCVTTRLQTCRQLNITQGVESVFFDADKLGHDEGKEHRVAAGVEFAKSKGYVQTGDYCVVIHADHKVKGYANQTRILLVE
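0.1 nM LmPK, 0.5 mM PEP, 0.1 mM ADP; 50 mM imidazole pH 7.2, 7 mM MgCl2, 50 mM KCl; 1 h RT. Kinase-Glo luminescence readout, normalized to no-enzyme (full inhibition) and uninhibited wells.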
NS1 inh: qHTS Assay for Inhibitors of Influenza NS1 Protein Function | Potency, µM (highest dose often 46.1 µM), without a hit: at the top dose activity, positive = more growth | 270,000 compounds, 0.4% hits; calls by dose curve; further: potency means the concentration at half of the fitted maximal effect; actives are rising curves; nearly all actives have a fitted effect of over 50% in size
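S. cerevisiae expressing influenza A NS1, grown in glucose, washed, then diluted 1:100 into pH 6.0 -URA galactose medium with 23 nl compound. Growth recovery read as OD600; NS1-free strain serves as control.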
TbPYK inhibitor: qHTS of Trypanosoma Brucei Inhibitors | 410,000 compounds, 0.12% hits | Potency, µM (series often up to 76.8 µM), inactives show top-dose activity, negative = inhibition, hits mostly inhibitors | TbPYK enzyme, Kinase-Glo Plus ATP luminescence, 45 min | AID 624173, 2012 | pyruvate kinase (Trypanosoma brucei), Q57TT1; further: potency means the concentration at half of the fitted maximal effect; on the % scale 0 is the no-effect control and ±100 the full control effect; nearly all actives have a fitted effect of over 50% in size
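Enzyme and substrate buffer are dispensed first and compound is pin-transferred. ADP at 130 uM final then starts the reaction, which runs 45 min at room temperature. Detection reagent is added for 10 min before luminescence is imaged.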
RE007 growth inh: qHTS Assay for Inhibitors of the HIV-1 protein Vpr | Potency, µM (doses to about 92.2 µM), for the others: top-dose activity change, negative = less growth, most hits filed as inhibitors | 360,000 compounds, 0.21% hits | S. pombe RE007 Vpr strain, BacTiter-Glo ATP luminescence, 24 h | AID 651644, 2012; active means well fitted falling curve with a large enough effect; inconclusive means small, poorly fitted or top-dose-only effect; inactive means no such curve, though single readings can be large or run the other way; further: potency means the concentration at half of the fitted maximal effect; on the % scale 0 is the no-effect control and ±100 the full control effect; nearly all actives have a fitted effect of over 50% in size
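Fission yeast RE007 carrying one integrated HIV-1 vpr copy, seeded at OD 0.01 in PMG+AL medium with 23 nL pinned compound. Grown 24 h at 30 degrees; viability read by BacTiter-Glo luminescence after 5 min.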
LmPK confirm: Confirmation Assay for Inhibitors of Leishmania Mexicana Pyruvate Kinase (LmPK); shares compounds with LmPK inhibitor; purified LmPK, Kinase-Glo ATP luminescence, 1 h; Potency, µM (highest dose often 57.5 µM), without a hit: at the top dose activity change, negative = inhibition, actives largely listed as inhibitors; 150 compounds, 40% hits; AID 2559, 2010;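 active means compounds giving a full or partial concentration-response curve, as inhibitors or activators; inconclusive means weak, top-dose-only or unclear curve responses; inactive means no response at any tested dose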
* = called active by the depositor; ? = inconclusive; nt = no result given; [ ] = another dose, or the depositor's remark. Unless noted, the call rests on the fitted dose curve; in most records, active means well fitted curve in the direction sought with a large enough effect; inconclusive means small, poorly fitted or top-dose-only effect, or another doubt; inactive means no such curve, though single readings can be large; an effect the other way counts as inactive or inconclusive.

SMILES | LmPK inhibitor | NS1 inh | TbPYK inhibitor | RE007 growth inh | LmPK confirm
O=C(Nc1ccc2nc(SCC(=O)N3CCCC3)sc2c1)c1cccc(Br)c1 | nt | nt | 0% | nt | nt
O=C(/C=C/c1ccc2c(c1)OCO2)c1ccccn1 | 5µM* | -54% | ? | ? | 21µM*
Cc1ccc(C(=O)O/N=C(\N)c2ccccc2)c(Cl)c1 | 4.5µM* | -42% | ? | ? | 18µM*
COc1cc(C(=O)Nc2ccccc2OCc2cc(=O)n3cc(C)sc3n2)cc(OC)c1OC | nt | nt | -12% | nt | nt
COc1ccc(-n2nc3c(c2NC(=O)c2cc4ccccc4o2)CS(=O)(=O)C3)cc1 | -5% | -8% | -11% | 10% | nt
Cc1ccc(C)c(OC2=NS(=O)(=O)c3ccccc32)c1 | 10µM* | 4% | -19% | -9% | ?
CCCCc1cc2c(cn1)C(=O)C(C)(OC(C)=O)C(=O)C2 (stereo not drawn) | -7%[11.5 µM] | nt | nt | nt | nt
COc1ccc(Nc2nc(Nc3ccc(OC)cc3OC)nc(N3CCOCC3)n2)c(OC)c1 | nt | nt | 2% | nt | nt
CC(C)(C)S(=O)N1Cc2cc(C(=O)NCc3ccc(Oc4ccccc4)cc3)nc(-c3cccc(-c4cc5ccccc5o4)c3)c2[C@@H]1CCO (stereo partly drawn) | nt | nt | 5% | -8% | nt
COc1cc2c(cc1OC)[C@@]13CCN4C=C5CCO[C@H]6CC(=O)N2[C@@H]1C6[C@H]5C[C@H]43 (stereo partly drawn) | nt | -3% | nt | nt | nt
CC1CCCCN1C(=O)CSc1nnc2c(n1)[nH]c1ccc(F)cc12 (stereo not drawn) | -5% | -4% | 0% | 28% | nt
COc1ccccc1CNc1ccc(CNc2ncn[nH]2)cc1 | 1% | 2% | -10% | 1% | nt
CC(C)[C@H](N)c1nnc(SCc2ccc(Cl)cc2)o1 | -1% | 8% | 0% | 1% | -2%
CN(C)c1ccc(N=Nc2nc3ccccc3n2C)cc1 | 4µM* | -34% | 14µM* | 11µM* | 3.7µM*
CCOC(=O)CNS(=O)(=O)c1cc(-c2nn(C)c(=O)c3ccccc23)ccc1C | 2% | ? | -10% | 11% | 7%
O=C1c2ccccc2-c2nnc(-c3ccccc3)cc21 | 2.8µM* | -32% | ? | ? | 7.3µM*
Cn1c(N=Nc2ccccc2)nc2ccccc21 | 2.2µM* | -47% | 14µM* | 16µM* | 7.3µM*
Cc1ccsc1C(=O)Nc1nc2ccccc2[nH]1 | 2.8µM* | -33% | ? | ? | 21µM*
COC(=O)CCCC1=CC2=C(c3ccccc3)C(=O)C(C)(OC(=O)C3CCCC3)C(=O)C2=CN1CCCOC(C)C (stereo not drawn) | -1%[11.5 µM] | nt | nt | nt | nt
N#CC1=C(S)N=C(N)C(c2nc(-c3ccccc3)cs2)C12CCCC2 (stereo not drawn) | -10% | 22% | 0% | 17% | nt
CCN(CC)c1ccccc1 | nt | nt | 1% | 1% | nt
Cc1cccc(N2C(=O)c3cccc4c(N5CCCCC5)c([N+](=O)[O-])cc(c34)C2=O)c1C | 3% | -5% | -6% | 20% | nt
CCN1/C(=C/c2ccc3cccc(C)c3[n+]2CC)Sc2ccccc21 | -14% | -178% | -5% | ? | -12%
COc1cc(-c2nnc(SCC(=O)N(C)C3CCCCC3)o2)cc(OC)c1OC | nt | nt | -1% | nt | nt
Fc1ccc(C2=CC(c3cccs3)n3nnnc3N2)cc1 (stereo not drawn) | -1% | 7% | 0% | 12% | nt
SMILES | LmPK inhibitor | NS1 inh | TbPYK inhibitor | RE007 growth inh | LmPK confirm
CCC(=O)O[C@@]1(C(=O)CCl)C(C)CC2C3CCC4=CC(=O)C=C[C@@]4(C)[C@]3(F)C(O)C[C@]21C (stereo partly drawn) | nt | nt | -4% | nt | nt
NCCSC(c1ccccc1)c1ccccc1 | nt | -4% | nt | nt | nt
O=C(c1csnn1)N1CCC2(CCCN(c3ccc(-c4ccccc4)cc3)C2)CC1 | nt | nt | 0% | nt | nt
Cc1occc1C(=O)N/N=C/c1ccc2c(c1)OCO2 | 4.5µM* | -59% | ? | ? | 16µM*
O=C(Nc1nc2ccccc2[nH]1)c1ccccc1F | 3.2µM* | -15% | ? | 6.3µM* | 6.5µM*
CC[n+]1c(C)sc2sc3ccccc3c21 | 2.8µM* | 16% | nt | nt | 4.6µM*
CN(C)c1ccc(/C=N/NC(=O)c2ccn(C)n2)cc1 | -29% | -37% | -7% | 2% | nt
COc1ccc(C(=O)Oc2cc(N)n(S(=O)(=O)c3ccc(C)cc3)n2)cc1 | -1% | 12% | 1% | -15% | nt
COc1ccc(C(=O)Nc2scc(-c3ccc(Cl)cc3Cl)c2C(N)=O)cc1 | 5% | 8% | 4% | -14% | 0%
CN(Cc1cccc(-n2cccn2)c1)Cc1cn(C)nc1-c1ccccc1F | -5% | -3% | 0% | -10% | -7%
CN=c1scc(-c2ccco2)n1/N=C/c1ccc(O)c(O)c1 | 5.6µM* | nt | -14% | -13% | ?
Cc1ccc(S(=O)(=O)/N=C2/C=C(Sc3ncn[nH]3)C(=O)c3ccccc32)c(C)c1 | 7.9µM* | -24% | nt | nt | ?
O=C1C(c2cc(=O)c3ccccc3[nH]2)=C(O)c2ccccc21 | 4µM* | 11% | 8.9µM* | -21% | ?
O=C(NCCO)c1ccc2nc(-c3ccco3)c(-c3ccco3)nc2c1 | 4% | 1% | -37% | -19% | nt
CCCCc1nc2c(c3c1C[C@H](C)OC3)CN(C(=O)C1CC1)CC2 | -3%[11.5 µM] | nt | nt | nt | nt
Cc1ccnc(NC(=O)c2cc3ccccc3oc2=O)c1 | 7.9µM* | -1% | -10% | -3% | ?
Cc1ccc(S(=O)(=O)/N=C2/C=C(Sc3ncn[nH]3)C(=O)c3ccccc32)cc1 | 7.1µM* | -31% | 7.9µM* | ? | 4.6µM*
O=C(Nc1ccc2c(c1)OCCO2)c1ccccn1 | 5µM* | 0% | ? | ? | 18µM*
Cc1nc(N/N=C/c2ccccn2)sc1C | 10µM* | -47% | ? | 16µM* | 18µM*

Bioassay records as filed in PubChem BioAssay.
